# Laboratory results: PubChem BioAssay (EPA / NIEHS)
# Activity calls are given as the source filed them. How the source made its calls: active means hit-call score of the fitted dose curve at least 0.9, where 1 is the maximum; inactive means score below 0.9.
# What was measured:
# [1] = target: Transcription factor E2F1 (Homo sapiens) (UniProt Q01094); assay: ATG_E2F_CIS: Attagene CIS-FACTORIAL HepG2 Assay for human E2F Transcription Factor 1 (AID 2282935); conditions: HepG2 Attagene cis-reporter, E2F reporter RNA transcripts; actives raise or lower the signal
# Sequence of Transcription factor E2F1 (Homo sapiens) (Q01094 whole entry, looked up): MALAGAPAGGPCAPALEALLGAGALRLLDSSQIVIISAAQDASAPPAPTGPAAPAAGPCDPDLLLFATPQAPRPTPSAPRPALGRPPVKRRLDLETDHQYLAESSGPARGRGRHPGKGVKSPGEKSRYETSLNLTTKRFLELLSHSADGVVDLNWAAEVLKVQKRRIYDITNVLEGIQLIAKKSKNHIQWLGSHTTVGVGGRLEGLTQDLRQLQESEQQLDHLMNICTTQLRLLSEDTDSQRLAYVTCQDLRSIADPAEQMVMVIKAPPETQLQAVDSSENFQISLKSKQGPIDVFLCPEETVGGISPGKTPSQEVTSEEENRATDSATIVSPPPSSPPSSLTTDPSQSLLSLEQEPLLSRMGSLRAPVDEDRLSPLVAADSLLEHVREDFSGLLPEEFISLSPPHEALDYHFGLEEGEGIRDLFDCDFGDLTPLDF
# Procedure, shortened: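 Cis-element reporter mRNA induction in transiently transfected HepG2, 24 h exposure. Activity fitted in both directions relative to DMSO negative control.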
# [2] = ATG_E_Box_CIS: Attagene CIS-FACTORIAL HepG2 Assay for human Enhancer Box (E-box) (AID 2282936); conditions: HepG2 E-box cis-reporter transcription, actives raise or lower the signal
# Procedure, shortened: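 Cells: HepG2 (human liver), transient MRTU transfection. Exposure 24 h. RNA → oligo(dT) RT → PCR → 6-FAM label → HpaI → CE. Activity fitted both directions relative to DMSO.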
# [3] = ATG_M_61_CIS: Attagene CIS-FACTORIAL HepG2 Assay for M61 Transcription Factor (Internal Marker) (AID 2282937); conditions: HepG2 Attagene CIS-FACTORIAL M61 internal marker reporter; actives raise or lower the signal
# Procedure, shortened: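 This endpoint serves as an internal background control within a multiplexed HepG2 cis-reporter panel. Cells are exposed for 24 h; reporter mRNA is amplified, fluorescently labelled and sized by capillary electrophoresis, with DMSO as negative control.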
# [4] = ATG_EGR_CIS: Attagene CIS-FACTORIAL HepG2 Assay for human Early Growth Response 1 (EGR1) (AID 2282938); conditions: HepG2 Attagene CIS-FACTORIAL EGR reporter mRNA; actives raise or lower the signal
# Procedure, shortened: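 HepG2, transient MRTU transfection (cis promoters), 24 h compound. RNA → RT (oligo-dT) → PCR → 6-FAM labelling → HpaI cut → CE fluorescence. Bidirectional fit, DMSO baseline.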
# [5] = ATG_ERE_CIS: Attagene CIS-FACTORIAL HepG2 Assay for Estrogen Response Element (ERE) (AID 2282940); conditions: HepG2 ERE cis-reporter, Attagene RNA transcript; actives raise or lower the signal
# Procedure, shortened: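 After a 24 h chemical treatment, RNA from reporter-transfected HepG2 cells is reverse-transcribed, PCR-amplified and fluorescently labelled. Fragments separated by capillary electrophoresis give reporter signal; DMSO serves as negative control.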
# [6] = ATG_Ets_CIS: Attagene CIS-FACTORIAL HepG2 Assay for human Erythroblast Transformation Specific (ETS) (AID 2282941); conditions: HepG2 ETS cis-reporter transcription, actives raise or lower the signal
# Procedure, shortened: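 Steps: transfect HepG2 with multiple reporter units; treat compound 24 h; isolate RNA, DNase-treat, reverse-transcribe; PCR-amplify, label with 6-FAM, digest with HpaI; separate by capillary electrophoresis. Activity fitted both directions versus DMSO.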
# [7] = target: Hepatocyte nuclear factor 3-beta (Homo sapiens) (UniProt Q9Y261); assay: ATG_FoxA2_CIS: Attagene CIS-FACTORIAL HepG2 Assay for human Forkhead box A2 (FOXA2) (AID 2282942); conditions: HepG2 cis-reporter transcription factor activity, 24 h; actives raise or lower the signal
# Sequence of Hepatocyte nuclear factor 3-beta (Homo sapiens) (Q9Y261 whole entry, looked up): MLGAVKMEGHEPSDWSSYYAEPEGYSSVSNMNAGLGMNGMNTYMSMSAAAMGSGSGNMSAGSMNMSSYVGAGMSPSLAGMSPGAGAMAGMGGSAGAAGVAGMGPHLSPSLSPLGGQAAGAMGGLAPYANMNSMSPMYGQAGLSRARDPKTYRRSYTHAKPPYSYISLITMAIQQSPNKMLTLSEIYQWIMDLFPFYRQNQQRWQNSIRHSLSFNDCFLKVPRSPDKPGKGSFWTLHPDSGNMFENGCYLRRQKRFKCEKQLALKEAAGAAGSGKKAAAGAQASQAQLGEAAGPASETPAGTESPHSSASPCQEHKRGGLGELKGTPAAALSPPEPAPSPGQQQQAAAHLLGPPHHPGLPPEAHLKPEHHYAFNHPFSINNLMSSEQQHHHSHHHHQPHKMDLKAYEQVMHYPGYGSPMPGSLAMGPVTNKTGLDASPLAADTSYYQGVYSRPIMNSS
# Procedure, shortened: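 Cells: HepG2, transient multiplex reporter transfection. Exposure 24 h. Detection: reporter-specific RT-PCR, fluorescent labelling, restriction digest, capillary electrophoresis. Analysis: bidirectional curve fit, DMSO as negative control.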
# [8] = ATG_FoxO_CIS: Attagene CIS-FACTORIAL HepG2 Assay for human Forkhead box O (FoxO) (AID 2282943); conditions: HepG2 Attagene cis-reporter, FoxO element, mRNA; actives raise or lower the signal
# Procedure, shortened: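 Human hepatoma HepG2 cells carry transiently introduced reporter transcription units controlled by cis promoter elements. Chemical treatment lasted 24 h, and mRNA signal was compared with DMSO.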
# [9] = ATG_GATA_CIS: Attagene CIS-FACTORIAL HepG2 Assay for human GATA Binding Protein (AID 2282944); conditions: HepG2 GATA cis-element reporter, Attagene multiplex mRNA; actives raise or lower the signal
# Procedure, shortened: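 Cells: HepG2, transiently transfected with cis-regulated reporter transcription units. Exposure: 24 h. Detection: RT-PCR plus capillary electrophoresis of FAM-labeled fragments. Analysis: bidirectional, DMSO as baseline.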
# [10] = ATG_M_19_CIS: Attagene CIS-FACTORIAL HepG2 Assay for M19 Transcription Factor (Internal Marker) (AID 2282939); conditions: HepG2 Attagene CIS-FACTORIAL M19 internal marker reporter; actives raise or lower the signal
# Procedure, shortened: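 HepG2, MRTU transient transfection, 24 h dosing. Total RNA → RT-PCR → 6-FAM primer extension → HpaI digest → CE fluorescence. Bidirectional curve fit, DMSO negative control.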
Structure (SMILES),outcome [1],outcome [2],outcome [3],outcome [4],AC50 [5],outcome [6],outcome [7],outcome [8],outcome [9],outcome [10],outcome [5],AC50 [4],AC50 [6]
NCCN1CCNCC1,inactive,inactive,inactive,inactive,32.5 µM (active),inactive,inactive,inactive,inactive,–,–,–,–
CC(=O)CC(C)(C)C1CCCCC1,inactive,inactive,inactive,inactive,–,inactive,inactive,inactive,inactive,inactive,–,–,–
COc1ccc2[nH]cc(CCNC(C)=O)c2c1,inactive,inactive,inactive,inactive,–,inactive,inactive,inactive,inactive,–,inactive,–,–
N=C1N=C(N)c2ccccc21,inactive,inactive,inactive,inactive,–,inactive,inactive,inactive,inactive,inactive,–,–,–
O=C1OC2(c3ccc(O)cc3Oc3cc(O)ccc32)c2ccccc21,inactive,inactive,inactive,inactive,–,inactive,inactive,inactive,inactive,inactive,–,–,–
c1ccc(Sc2ccccc2)cc1,inactive,inactive,inactive,inactive,–,inactive,inactive,inactive,inactive,inactive,–,–,–
CC(=O)c1ccc(C)cc1,inactive,inactive,inactive,inactive,–,inactive,inactive,inactive,inactive,–,inactive,–,–
C=CC(C)(CCC=C(C)C)OC(=O)CC (centres undefined),inactive,inactive,inactive,inactive,–,inactive,inactive,inactive,inactive,–,inactive,–,–
Nc1ccc(N)c([N+](=O)[O-])c1,inactive,inactive,inactive,inactive,41.6 µM (active) [middle of 5 runs],inactive,inactive,inactive,inactive,–,–,–,–
CCCCCC#CC(=O)OC,inactive,inactive,inactive,inactive,–,inactive,inactive,inactive,inactive,–,inactive,–,–
CCCCC1CCCCC(=O)O1 (centres undefined),inactive,inactive,inactive,inactive,–,inactive,inactive,inactive,inactive,–,inactive,–,–
OCC=Cc1ccccc1,inactive,inactive,inactive,inactive,–,inactive,–,inactive,inactive,inactive,–,–,–
O=c1cc(-c2ccc(O)cc2)oc2cc(O)cc(O)c12,inactive,inactive,inactive,–,–,–,–,inactive,inactive,inactive,–,10.1 µM (active),17.5 µM (active)
[Cl][Dy]([Cl])[Cl],inactive,inactive,inactive,inactive,–,inactive,inactive,inactive,inactive,–,inactive,–,–
